The text below walks through data of PubChem BioAssay AID1465 (SRMLSC, 2008).

The campaign covered roughly 220,000 compounds. About 160 (0.073%) were called active. The list is a sample of the results. Entries with a potency or affinity are not part of this list. A number with no mark means an inactive call.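 How the source made its calls: active means fold induction of absorbance versus untreated yeast above a set limit, then at least 30% activation at any dose in follow-up; inconclusive means repeats straddling the limit, or above it without dose testing; inactive means fold induction below the set limit.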

The assay in a line: mitochondrial function rescue without frataxin homolog – Friedreich's ataxia, plus single-dose screen, dose response (AID 1465). Particulars: S. cerevisiae Yfh1-off respiration, WST-1 reduction, 72 h; at 50 µM; active compounds read high.
As a reminder, the fold induction is the signal under treatment as a multiple of the control signal. Consider `Cc1cc(C)nc(SCc2ccc(C(=O)N/N=C/c3ccccn3)cc2)n1`, for which the fold induction is 1.01.
Consider `CCSc1nc(=O)n(-c2ccccc2)c(C)c1C(C)=O`, for which the fold induction is 1.05.
The figure for `CC(C)C(=O)Nc1cccc(NC(=O)c2cccc([N+](=O)[O-])c2)c1` is 0.95; for `Cc1cc(C)n(CC(=O)Nc2ccccc2)n1` it is 1.01.
As for `COc1cc(CNC(C)C)c(Br)cc1OC1CCCC1`, the fold induction was 1.02.
For the molecule `Cc1sc2nc(SC3CCOC3=O)n(Cc3ccccc3)c(=O)c2c1C` (centres undefined), the fold induction was 0.94.
In the case of `CC(C)OCCCNC(=O)CCC(=O)NNc1nc2ccccc2c2nc(-c3ccccc3)nn12`, the fold induction was 0.97.
The figure for `O=C1C(Cl)=C(Nc2ccc(O)cc2)C(=O)c2ccccc21` is 1.23; for `Cc1ccc(NC2=C(Cl)C(=O)c3ccccc3C2=O)cc1` it is 1.27; for `Cc1sc2ncn(CC(=O)Nc3ccccc3F)c(=O)c2c1-c1ccccc1` it is 0.95.
With `O=C(NCC(c1ccco1)N1CCCCC1)c1ccc2c(c1)S(=O)(=O)c1ccccc1C2=O` (centres undefined), the fold induction is 0.99.
For `CCCC(=O)c1cc2ccccc2oc1=O`, the fold induction was 1.11.
With `Cc1cc(C)nc(SCC(=O)c2cc3ccccc3oc2=O)n1`, the fold induction was 1.02.
As to `CCCCC(=O)NC(=S)NNC(=O)CC#N`, the fold induction is 0.83.
On to `CCCCCC(=O)NC(=S)NNC(=O)CC`, for which the fold induction was 0.75.
Take `CCCNC(=O)C1(CC2CC(c3ccccc3)=NO2)CCN(C(=O)CCCCCBr)CC1` (centres undefined): the fold induction is 1.03.
Take `CCCC(=O)NC(c1ccccc1OC)c1ccc2cccnc2c1O` (centres undefined): the fold induction was 1.03.
For the molecule `CCCC(=O)NC(c1cccs1)c1cc(Cl)c2cccnc2c1O` (centres undefined), the fold induction is 1.06.
The figure for `CCCCC(=O)NC(c1ccco1)c1cc(Cl)c2cccnc2c1O` (centres undefined) is 0.91; for `O=C(NC(c1ccccc1)c1cc(Cl)c2cccnc2c1O)c1cccnc1` (centres undefined) it is 0.87; for `O=C(NC(c1ccc(Cl)cc1)c1cc(Cl)c2cccnc2c1O)c1cccnc1` (centres undefined) it is 1.09.
`O=C(O)COc1ccccc1C(Nc1ccccn1)c1cc(Cl)c2cccnc2c1O` (centres undefined): the fold induction was 1.19.
In the case of `CCC(=O)NC(c1ccco1)c1cc(Cl)c2cccnc2c1O` (centres undefined), the fold induction was 1.13.
Take `CCC(=O)NC(c1ccccc1OC)c1ccc2cccnc2c1O` (centres undefined): the fold induction was 0.67.
As for `O=C(Cn1c(COc2ccccc2)nc2ccccc21)Nc1cc(Cl)cc(Cl)c1`, the fold induction is 0.92.
As for `CO/N=C/c1ccc(N2CCN(C(=O)c3ccc(F)cc3)CC2)c([N+](=O)[O-])c1`, the fold induction is 0.84.
The figure for `CC(=O)Nc1ccc(CN2CCCC(C(=O)c3ccc(C(F)(F)F)cc3)C2)cc1` (centres undefined) is 0.88.
For the molecule `Cc1cc2ccccc2n2c(SCC(=O)NCC3CCCO3)nnc12` (centres undefined), the fold induction is 0.94.
In the case of `Cc1nc(SC(C)C(=O)Nc2cccc(C(F)(F)F)c2)c2c(C)c(C(=O)O)sc2n1` (centres undefined), the fold induction is 1.09.
With `COCCNC(=O)c1cnn2c(C(F)F)cc(-c3ccccc3)nc12` the figure was 1.17; with `COC(=O)c1ccc(C(=O)OC)c(=O)[nH]1`, 1.03; with `COC(=O)c1ccc(N)cc1O`, 1.05.
Take `COc1ccc(N2CCN(C(=O)c3ccc(C(C)(C)C)cc3)CC2)cc1`: the fold induction is 0.96.
Take `CC(=O)Nc1nc2cc3c(cc2s1)OCO3`: the fold induction is 0.99.
Consider `COc1ccc(CCNC(=O)COC(=O)Cc2ccc(OC)cc2)cc1`, for which the fold induction was 0.8.
For `CCOC(=O)c1c(C)oc2c1c(C=NCCO)c(O)c1ccccc12`, the fold induction is 1.38.
As for `CCOC(=O)c1c(C)oc2c1c(CN1CCN(C(=O)OCC)CC1)c(O)c1ccccc12`, the fold induction was 1.19.
On to `CC(Oc1cccc2c1OC(C)(C)C2)C(=O)O` (centres undefined), for which the fold induction was 1.05.
The figure for `CC(C)c1nnc(SCC(=O)N2CCc3ccccc32)n1C` is 0.98; for `O=C1c2ccccc2NC(c2ccc(-c3cccc([N+](=O)[O-])c3)o2)N1O` (centres undefined) it is 0.9; for `O=C1c2ccccc2NC(c2ccc(-c3ccc(Br)cc3)o2)N1O` (centres undefined) it is 0.77.
Consider `O=c1oc2ccccc2cc1C1=Nn2c(nnc2-c2cccnc2)SC1`, for which the fold induction was 1.06.
For `Cc1c(/C=N/NC(=O)c2cccnc2)c2ccccc2n1Cc1ccccc1`, the fold induction is 1.01.
For the molecule `COc1ccc(Cn2c(O)c(C=Nc3ccc(OC)cc3)c3ccccc3c2=O)cc1`, the fold induction is 1.13.
The figure for `COc1ccc(Cn2c(O)c(C=Nc3ccccc3)c3ccccc3c2=O)cc1` is 1.05.
As to `O=C(N/N=C/c1c(O)n(-c2ccccc2Cl)c(=O)c2ccccc12)c1cccnc1`, the fold induction was 1.49.
In the case of `CC1CCC(NC(=S)NCCN(C)C)CC1` (centres undefined), the fold induction was 1.
For `O=C1C2CCCN2C(c2ccc(Br)cc2)N1c1ccc(F)cc1` (centres undefined), the fold induction is 0.86.
With `CCOC(=O)/C(C(N)=NCC(C)C)=C(/O)c1ccccc1` the figure was 0.925.
Take `O=C(CSc1nc(-c2ccc(F)cc2)cc(C(F)(F)F)n1)Nc1ccc2c(c1)OCO2`: the fold induction is 0.96.
As to `O=C(OCCOc1ccccc1)c1n[nH]c2ccccc12`, the fold induction was 0.95.
The figure for `COC(=O)[C@H](C)NC(=O)Nc1ccc(OC)cc1OC` is 1.1.
Turning to `Cc1noc(C)c1CSc1ccc(Br)cc1`, the fold induction is 0.89.
Consider `COc1ccc(C(=O)NCC(=O)N/N=C/C=C/c2ccccc2)cc1OC`, for which the fold induction was 0.96.
As for `CCCCCCN1C=CC(=C/C=C(\C#N)C(=O)OCC)C=C1`, the fold induction was 1.18.
Regarding `CCOC(=O)/C(C#N)=C/C=C1\C=Cc2ccccc2N1CC`, the fold induction is 1.
As to `CCCCNC(=S)N1CCN(c2ccc(C(C)=O)cc2)CC1`, the fold induction was 0.96.
In the case of `COc1cccc(NC(=O)NCCC2=CCCCC2)c1`, the fold induction is 0.86.
Turning to `Cc1ccccc1C(=O)NNC(=O)C(C)N1C(=O)c2ccccc2C1=O` (centres undefined), the fold induction is 1.01.
On to `NC(=S)n1[nH]c(-c2ccc([N+](=O)[O-])cc2)c(N=Nc2cccc(Cl)c2)c1=O`, for which the fold induction was 1.01.
The figure for `NC(=S)n1[nH]c(-c2ccc([N+](=O)[O-])cc2)c(N=Nc2ccc(Cl)cc2)c1=O` is 1.58; for `Cc1ccc(-n2c(SCC(=O)Nc3cc(C)on3)nc3c(c2=O)SC(C)C3)cc1` (centres undefined) it is 1.05; for `CC(C)C(c1nnnn1CCc1ccccc1)N1CCOCC1` (centres undefined) it is 1.03.
With `COc1cccc2c1C(=O)C=C(C)C2=O`, the fold induction was 1.23.
Consider `CC(C)(C=O)C1=CC(=O)c2ccccc2C1=O`, for which the fold induction is 1.3.
With `Cc1ccc(N2CCN(C(=O)c3cccc([N+](=O)[O-])c3)CC2)cc1Cl`, the fold induction was 0.82.
In the case of `O=C(CSc1ccccc1)Nc1ccc(C(=O)Nc2ccc(O)cc2)cc1`, the fold induction is 1.06.
In the case of `O=C(Cn1cnc2cc([N+](=O)[O-])ccc2c1=O)Nc1ccc2c(c1)OCO2`, the fold induction is 0.88.
Regarding `COc1ccc(NC(=S)NNC(=O)COc2ccc(Cl)cc2Cl)cc1`, the fold induction is 0.84.
Regarding `Cc1cccc(NC(=S)NNC(=O)COc2ccc(Cl)cc2Cl)c1`, the fold induction is 1.14.
As to `O=C(NCc1ccc(Cl)cc1)C1CCC(CNc2c(N3CCOCC3)c(=O)c2=O)CC1` (centres undefined), the fold induction is 1.07.
Regarding `O=C(N/N=C/c1cc([N+](=O)[O-])ccc1O)c1cc(-c2ccccc2)nc2ccccc12`, the fold induction was 1.16.
Take `COc1cc([N+](=O)[O-])cc(/C=N/NC(=O)c2cc(C)nc3ccccc23)c1O`: the fold induction was 1.4.
As to `Cc1ccccc1-c1nc(CN2CCSCC2)c(C)o1`, the fold induction is 1.04.
